This note sets out measurements from publication PMC7862700, “An all-to-all approach to the identification of sequence-specific readers for epigenetic DNA modifications on cytosine”.

What all share (experiment): DAPPL (digital affinity profiling via proximity ligation, sequencing); 10 mM Tris-HCl pH 7.5, 50 mM NaCl, 1 mM DTT, 4% glycerol, room temperature, 30 min; GST-TFs on glutathione beads, 16-mer random dsDNA library, 0.1% formaldehyde crosslink after washing; high values mean tight binding
In one assay the target is T1, FEV (Homo sapiens, UniProt Q99581 1-238).
T1 sequence: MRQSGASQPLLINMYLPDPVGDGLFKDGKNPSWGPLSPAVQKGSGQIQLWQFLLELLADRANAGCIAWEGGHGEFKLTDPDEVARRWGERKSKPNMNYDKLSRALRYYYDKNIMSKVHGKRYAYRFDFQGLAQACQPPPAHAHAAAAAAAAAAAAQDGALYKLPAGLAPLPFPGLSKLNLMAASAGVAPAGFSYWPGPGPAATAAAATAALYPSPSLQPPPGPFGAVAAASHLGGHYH
The following applies: protein: recombinant; tags: N-terminal GST; dsDNA, one strand shown. An outline of the steps: (§1)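 In yeast, human transcription factors were expressed with a GST fusion, then pulled down on glutathione beads and given DNA barcodes. Pooled with a tag-only sample, they were exposed to 200 nmole of a 16-mer random double-stranded DNA library (Tris/NaCl/DTT/glycerol buffer, room temperature, 30 min), washed, crosslinked with 0.1% formaldehyde, proximity-ligated using BsaI/T4 ligase for 1 h at 37 °C, PCR-amplified and read on an Illumina NextSeq500. Each hexamer's frequency of reads for a factor, divided by the matching frequency for the tag-only sample, gives the binding signal.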

For the next assay, the target named is ETV5 (Homo sapiens, UniProt P41161 1-510). As to conditions: protein: recombinant; tags: N-terminal GST; dsDNA, one strand shown. An outline of the steps:
as §1

The target in the next assay is HSF1 (Homo sapiens, UniProt Q00613 1-529). The following applies: protein: recombinant; tags: N-terminal GST; chain copies: 3; dsDNA, one strand shown. An outline of the steps: as §1
The next assay concerns the target T2, SPIC (Homo sapiens, UniProt Q8N5J4 1-248).
T2 sequence: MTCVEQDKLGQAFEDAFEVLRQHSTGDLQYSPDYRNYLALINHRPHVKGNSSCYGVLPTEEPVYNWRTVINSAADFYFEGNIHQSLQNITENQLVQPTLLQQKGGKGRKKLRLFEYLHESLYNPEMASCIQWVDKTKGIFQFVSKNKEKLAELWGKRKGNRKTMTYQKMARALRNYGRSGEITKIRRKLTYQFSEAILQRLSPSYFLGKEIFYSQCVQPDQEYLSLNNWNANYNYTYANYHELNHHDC
The following applies: protein: recombinant; tags: N-terminal GST; dsDNA, one strand shown. An outline of the steps:
as §1

In another assay the target is ELF4 (Homo sapiens, UniProt Q99607 1-663). As to conditions: protein: recombinant; tags: N-terminal GST; dsDNA, one strand shown. An outline of the steps: as §1
For the next assay, the target named is T3, ELK4 (Homo sapiens, UniProt P28324-2 1-405).
T3 sequence: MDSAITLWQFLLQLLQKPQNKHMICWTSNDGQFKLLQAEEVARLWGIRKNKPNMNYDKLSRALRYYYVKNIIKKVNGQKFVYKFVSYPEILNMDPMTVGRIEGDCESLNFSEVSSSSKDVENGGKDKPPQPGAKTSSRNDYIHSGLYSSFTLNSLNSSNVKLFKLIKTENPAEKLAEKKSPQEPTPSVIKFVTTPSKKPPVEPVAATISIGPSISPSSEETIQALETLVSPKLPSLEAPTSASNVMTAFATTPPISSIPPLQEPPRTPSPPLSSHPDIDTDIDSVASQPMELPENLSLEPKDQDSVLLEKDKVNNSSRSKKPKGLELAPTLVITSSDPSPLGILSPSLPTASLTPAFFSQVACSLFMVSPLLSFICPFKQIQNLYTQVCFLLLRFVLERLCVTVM
The following applies: protein: recombinant; tags: N-terminal GST; dsDNA, one strand shown. An outline of the steps: as §1

For another assay, the target named is T4, ETV2 (Homo sapiens, UniProt O00321 1-342).
T4 sequence: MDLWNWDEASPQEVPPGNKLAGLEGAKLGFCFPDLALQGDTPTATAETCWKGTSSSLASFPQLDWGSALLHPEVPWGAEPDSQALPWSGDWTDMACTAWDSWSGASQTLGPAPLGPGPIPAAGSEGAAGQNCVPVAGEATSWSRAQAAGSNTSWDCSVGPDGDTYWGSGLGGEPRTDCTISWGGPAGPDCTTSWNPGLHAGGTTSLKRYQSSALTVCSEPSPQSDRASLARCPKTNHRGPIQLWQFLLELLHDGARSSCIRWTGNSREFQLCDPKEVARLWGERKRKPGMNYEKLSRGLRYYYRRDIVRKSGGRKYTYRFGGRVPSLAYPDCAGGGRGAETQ
The following applies: protein: recombinant; tags: N-terminal GST; dsDNA, one strand shown. An outline of the steps:
as §1

The next assay deals with T5, ELF3 (Homo sapiens, UniProt P78545 1-371).
T5 sequence: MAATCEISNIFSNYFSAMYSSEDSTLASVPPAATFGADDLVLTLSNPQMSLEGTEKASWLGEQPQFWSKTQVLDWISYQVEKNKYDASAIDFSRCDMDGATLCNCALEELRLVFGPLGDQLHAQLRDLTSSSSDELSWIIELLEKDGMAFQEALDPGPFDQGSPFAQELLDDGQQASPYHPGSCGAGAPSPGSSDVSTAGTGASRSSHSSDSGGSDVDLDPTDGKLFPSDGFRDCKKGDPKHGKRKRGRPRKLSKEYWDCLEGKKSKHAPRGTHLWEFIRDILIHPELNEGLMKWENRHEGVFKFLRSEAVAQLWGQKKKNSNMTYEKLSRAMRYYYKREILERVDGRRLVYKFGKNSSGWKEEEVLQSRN
As to conditions: protein: recombinant; tags: N-terminal GST; dsDNA, one strand shown. An outline of the steps:
as §1

For a further assay, the target named is CRX (Homo sapiens, UniProt O43186 1-299). As to conditions: protein: recombinant; tags: N-terminal GST; dsDNA, one strand shown. An outline of the steps: as §1
Another assay concerns the target ETV1 (Homo sapiens, UniProt P50549 1-477). As to conditions: protein: recombinant; tags: N-terminal GST; dsDNA, one strand shown. An outline of the steps:
as §1

The target of a further assay is T6, ERF (Homo sapiens, UniProt P50548 1-548).
T6 sequence: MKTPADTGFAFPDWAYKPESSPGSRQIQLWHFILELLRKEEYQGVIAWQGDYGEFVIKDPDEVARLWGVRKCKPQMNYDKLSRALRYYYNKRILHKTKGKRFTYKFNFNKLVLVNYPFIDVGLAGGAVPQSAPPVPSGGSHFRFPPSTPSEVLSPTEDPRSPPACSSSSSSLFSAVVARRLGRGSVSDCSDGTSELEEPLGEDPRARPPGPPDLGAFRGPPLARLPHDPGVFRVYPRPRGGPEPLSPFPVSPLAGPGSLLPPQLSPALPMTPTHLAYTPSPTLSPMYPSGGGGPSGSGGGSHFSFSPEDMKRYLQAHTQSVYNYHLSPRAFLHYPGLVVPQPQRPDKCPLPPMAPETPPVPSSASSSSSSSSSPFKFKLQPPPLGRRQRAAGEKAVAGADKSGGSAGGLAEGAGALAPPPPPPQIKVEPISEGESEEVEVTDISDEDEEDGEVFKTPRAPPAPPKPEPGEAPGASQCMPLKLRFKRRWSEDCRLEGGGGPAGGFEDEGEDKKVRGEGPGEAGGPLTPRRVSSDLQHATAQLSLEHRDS
The following applies: protein: recombinant; tags: N-terminal GST; dsDNA, one strand shown. An outline of the steps: as §1

Another assay addresses T7, ETV3L (Homo sapiens, UniProt Q6ZN32 1-361).
T7 sequence: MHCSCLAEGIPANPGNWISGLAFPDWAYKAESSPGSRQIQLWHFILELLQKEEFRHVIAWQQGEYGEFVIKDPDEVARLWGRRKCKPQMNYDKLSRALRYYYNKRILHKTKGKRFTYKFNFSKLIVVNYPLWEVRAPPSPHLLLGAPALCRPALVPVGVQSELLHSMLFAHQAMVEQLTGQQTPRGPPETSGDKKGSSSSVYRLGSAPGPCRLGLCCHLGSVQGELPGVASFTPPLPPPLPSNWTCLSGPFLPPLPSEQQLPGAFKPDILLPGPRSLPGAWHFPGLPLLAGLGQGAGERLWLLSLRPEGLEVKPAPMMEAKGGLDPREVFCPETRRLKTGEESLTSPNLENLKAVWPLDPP
As to conditions: protein: recombinant; tags: N-terminal GST; dsDNA, one strand shown. An outline of the steps:
as §1

In another assay the target is T8, ETS2 (Homo sapiens, UniProt P15036 1-469).
T8 sequence: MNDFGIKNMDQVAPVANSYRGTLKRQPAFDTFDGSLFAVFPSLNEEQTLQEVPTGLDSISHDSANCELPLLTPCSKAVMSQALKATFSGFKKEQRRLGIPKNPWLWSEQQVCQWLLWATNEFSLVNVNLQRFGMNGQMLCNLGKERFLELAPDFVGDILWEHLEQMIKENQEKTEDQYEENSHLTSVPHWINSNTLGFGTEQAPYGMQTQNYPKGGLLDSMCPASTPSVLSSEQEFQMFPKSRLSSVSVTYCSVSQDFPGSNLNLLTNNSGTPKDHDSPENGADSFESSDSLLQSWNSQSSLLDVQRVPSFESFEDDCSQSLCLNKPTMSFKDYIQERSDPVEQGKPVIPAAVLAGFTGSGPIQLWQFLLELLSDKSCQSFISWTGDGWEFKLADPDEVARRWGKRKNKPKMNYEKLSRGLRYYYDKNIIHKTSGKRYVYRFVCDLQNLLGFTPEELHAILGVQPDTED
The following applies: protein: recombinant; tags: N-terminal GST; dsDNA, one strand shown. An outline of the steps:
as §1

For another assay, the target named is T9, SPDEF (Homo sapiens, UniProt O95238 1-335).
T9 sequence: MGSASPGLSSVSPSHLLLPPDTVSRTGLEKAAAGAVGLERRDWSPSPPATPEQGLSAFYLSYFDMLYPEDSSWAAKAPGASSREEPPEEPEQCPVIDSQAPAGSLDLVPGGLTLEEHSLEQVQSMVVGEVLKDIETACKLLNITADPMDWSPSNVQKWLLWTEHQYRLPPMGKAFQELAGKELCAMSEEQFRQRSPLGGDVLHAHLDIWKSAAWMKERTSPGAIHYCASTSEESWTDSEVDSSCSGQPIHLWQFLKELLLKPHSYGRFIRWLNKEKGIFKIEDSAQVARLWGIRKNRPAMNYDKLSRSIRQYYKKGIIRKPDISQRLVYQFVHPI
As to conditions: protein: recombinant; tags: N-terminal GST; dsDNA, one strand shown. An outline of the steps: as §1

Another assay addresses T10, ETV7 (Homo sapiens, UniProt Q9Y603 1-341).
T10 sequence: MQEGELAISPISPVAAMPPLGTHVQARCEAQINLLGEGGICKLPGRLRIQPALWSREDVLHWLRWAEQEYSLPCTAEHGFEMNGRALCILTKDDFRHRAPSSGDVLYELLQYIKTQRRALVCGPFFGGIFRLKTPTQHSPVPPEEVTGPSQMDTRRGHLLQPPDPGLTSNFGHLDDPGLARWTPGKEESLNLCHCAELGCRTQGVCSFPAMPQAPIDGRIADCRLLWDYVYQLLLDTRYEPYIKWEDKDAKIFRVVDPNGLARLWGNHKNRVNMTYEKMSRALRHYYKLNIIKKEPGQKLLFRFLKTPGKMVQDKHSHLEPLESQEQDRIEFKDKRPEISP
The following applies: protein: recombinant; tags: N-terminal GST; dsDNA, one strand shown. An outline of the steps:
as §1

A further assay has as its target T11, ELF5 (Homo sapiens, UniProt Q9UKW6-2 1-255).
T11 sequence: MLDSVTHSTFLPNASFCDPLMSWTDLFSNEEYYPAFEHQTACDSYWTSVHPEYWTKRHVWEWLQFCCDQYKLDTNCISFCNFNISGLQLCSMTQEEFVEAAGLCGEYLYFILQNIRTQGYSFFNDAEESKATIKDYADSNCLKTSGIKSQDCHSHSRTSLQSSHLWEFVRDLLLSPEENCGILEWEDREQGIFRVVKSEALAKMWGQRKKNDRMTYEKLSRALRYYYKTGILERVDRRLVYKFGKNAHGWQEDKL
As to conditions: protein: recombinant; tags: N-terminal GST; dsDNA, one strand shown. An outline of the steps: as §1

A further assay addresses T12, ETV3 (Homo sapiens, UniProt P41162-2 1-143).
T12 sequence: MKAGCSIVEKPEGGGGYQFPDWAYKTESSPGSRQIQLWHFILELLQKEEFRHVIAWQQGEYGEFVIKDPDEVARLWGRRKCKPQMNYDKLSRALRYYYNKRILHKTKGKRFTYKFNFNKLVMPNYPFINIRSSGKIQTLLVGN
The following applies: protein: recombinant; tags: N-terminal GST; dsDNA, one strand shown. An outline of the steps:
as §1

A further assay has as its target ETV6 (Homo sapiens, UniProt P41212 1-452). As to conditions: protein: recombinant; tags: N-terminal GST; dsDNA, one strand shown. An outline of the steps: as §1

ETV5, sequence (P41161 whole entry): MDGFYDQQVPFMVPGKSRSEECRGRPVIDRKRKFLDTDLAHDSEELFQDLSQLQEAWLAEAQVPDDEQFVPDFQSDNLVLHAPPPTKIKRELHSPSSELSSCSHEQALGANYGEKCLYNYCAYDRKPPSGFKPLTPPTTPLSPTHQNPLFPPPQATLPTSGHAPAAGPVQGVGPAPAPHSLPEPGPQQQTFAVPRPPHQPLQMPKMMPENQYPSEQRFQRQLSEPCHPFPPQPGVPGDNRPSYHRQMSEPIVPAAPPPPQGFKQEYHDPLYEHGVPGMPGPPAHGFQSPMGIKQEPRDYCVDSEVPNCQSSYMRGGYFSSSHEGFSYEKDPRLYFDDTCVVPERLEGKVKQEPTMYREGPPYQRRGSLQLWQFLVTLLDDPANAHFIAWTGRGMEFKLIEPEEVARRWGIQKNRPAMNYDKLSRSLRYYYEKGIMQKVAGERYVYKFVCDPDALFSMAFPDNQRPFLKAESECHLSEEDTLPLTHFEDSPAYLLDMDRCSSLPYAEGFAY
ELF4, sequence (Q99607 whole entry): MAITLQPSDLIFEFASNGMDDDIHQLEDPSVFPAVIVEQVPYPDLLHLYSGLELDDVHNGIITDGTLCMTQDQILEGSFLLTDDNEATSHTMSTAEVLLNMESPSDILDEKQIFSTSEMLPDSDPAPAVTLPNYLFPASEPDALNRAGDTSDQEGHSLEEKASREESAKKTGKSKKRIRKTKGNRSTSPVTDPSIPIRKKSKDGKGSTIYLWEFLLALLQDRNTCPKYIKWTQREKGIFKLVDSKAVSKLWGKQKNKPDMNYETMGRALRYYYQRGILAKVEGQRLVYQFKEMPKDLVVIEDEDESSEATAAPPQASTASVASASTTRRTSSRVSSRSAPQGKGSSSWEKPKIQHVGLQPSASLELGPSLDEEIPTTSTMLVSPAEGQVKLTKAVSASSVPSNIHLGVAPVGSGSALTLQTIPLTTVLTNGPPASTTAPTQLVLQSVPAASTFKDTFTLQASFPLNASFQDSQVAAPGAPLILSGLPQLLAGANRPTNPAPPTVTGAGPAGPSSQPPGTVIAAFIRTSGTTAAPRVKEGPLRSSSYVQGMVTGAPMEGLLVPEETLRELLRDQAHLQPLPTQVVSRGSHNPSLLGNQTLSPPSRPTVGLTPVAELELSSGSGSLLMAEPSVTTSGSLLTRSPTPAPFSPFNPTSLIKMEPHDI
ETV1, sequence (P50549 whole entry): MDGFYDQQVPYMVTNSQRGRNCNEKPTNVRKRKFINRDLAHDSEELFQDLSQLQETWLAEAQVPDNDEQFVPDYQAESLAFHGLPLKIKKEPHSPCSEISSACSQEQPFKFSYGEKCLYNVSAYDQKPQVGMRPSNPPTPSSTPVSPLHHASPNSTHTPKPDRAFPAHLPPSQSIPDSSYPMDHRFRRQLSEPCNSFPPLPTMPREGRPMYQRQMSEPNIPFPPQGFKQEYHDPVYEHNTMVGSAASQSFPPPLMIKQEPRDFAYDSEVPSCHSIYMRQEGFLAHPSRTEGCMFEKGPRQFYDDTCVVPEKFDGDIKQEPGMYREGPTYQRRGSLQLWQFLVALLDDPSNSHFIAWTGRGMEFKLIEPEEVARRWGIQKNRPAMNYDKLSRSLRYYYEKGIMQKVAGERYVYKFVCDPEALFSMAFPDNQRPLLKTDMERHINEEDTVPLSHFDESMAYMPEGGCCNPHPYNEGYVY
CRX, sequence (O43186 whole entry): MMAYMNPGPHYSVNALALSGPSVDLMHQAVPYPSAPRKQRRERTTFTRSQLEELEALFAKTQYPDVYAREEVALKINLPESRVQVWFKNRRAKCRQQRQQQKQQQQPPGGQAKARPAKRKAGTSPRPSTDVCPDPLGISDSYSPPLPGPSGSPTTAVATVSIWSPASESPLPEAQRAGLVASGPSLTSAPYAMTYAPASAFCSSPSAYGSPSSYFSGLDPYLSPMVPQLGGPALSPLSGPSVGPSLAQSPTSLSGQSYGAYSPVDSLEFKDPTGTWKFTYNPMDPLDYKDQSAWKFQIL
ETV6, sequence (P41212 whole entry): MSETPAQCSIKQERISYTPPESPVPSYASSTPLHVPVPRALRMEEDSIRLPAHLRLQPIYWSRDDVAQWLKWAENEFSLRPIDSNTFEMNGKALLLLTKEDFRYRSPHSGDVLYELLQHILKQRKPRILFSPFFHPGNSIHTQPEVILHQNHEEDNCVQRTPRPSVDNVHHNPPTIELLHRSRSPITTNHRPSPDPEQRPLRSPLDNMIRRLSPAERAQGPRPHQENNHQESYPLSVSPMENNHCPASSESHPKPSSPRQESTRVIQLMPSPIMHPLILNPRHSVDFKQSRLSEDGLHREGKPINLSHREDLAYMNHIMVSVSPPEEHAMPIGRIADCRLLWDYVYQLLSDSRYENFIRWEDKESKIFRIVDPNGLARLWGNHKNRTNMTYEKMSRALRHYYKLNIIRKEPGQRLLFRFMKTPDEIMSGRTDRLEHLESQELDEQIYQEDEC
HSF1, sequence (Q00613 whole entry): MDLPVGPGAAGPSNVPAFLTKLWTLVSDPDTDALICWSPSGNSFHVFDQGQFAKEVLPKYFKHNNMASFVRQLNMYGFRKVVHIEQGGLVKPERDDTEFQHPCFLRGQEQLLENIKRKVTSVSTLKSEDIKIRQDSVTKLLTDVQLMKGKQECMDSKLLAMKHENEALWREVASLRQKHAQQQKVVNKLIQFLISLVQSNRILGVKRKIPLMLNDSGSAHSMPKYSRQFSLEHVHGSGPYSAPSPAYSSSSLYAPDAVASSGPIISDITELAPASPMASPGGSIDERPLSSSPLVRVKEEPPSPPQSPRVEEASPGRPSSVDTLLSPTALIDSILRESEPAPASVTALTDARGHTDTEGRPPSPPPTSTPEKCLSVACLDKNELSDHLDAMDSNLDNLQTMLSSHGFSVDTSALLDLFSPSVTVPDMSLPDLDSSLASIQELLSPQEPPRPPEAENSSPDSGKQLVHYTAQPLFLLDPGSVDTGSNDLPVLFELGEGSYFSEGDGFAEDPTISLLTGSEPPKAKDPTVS

In the case of TCGATT, the binding signal is 1.02 fold enrichment (6-mer frequency, TF over GST control) with FEV; 1.12 fold enrichment (6-mer frequency, TF over GST control) with ETV5; 1.48 fold enrichment (6-mer frequency, TF over GST control) with HSF1; 1.2 fold enrichment (6-mer frequency, TF over GST control) with SPIC; 1.19 fold enrichment (6-mer frequency, TF over GST control) in the assay with ELF4; 1.14 fold enrichment (6-mer frequency, TF over GST control) with ELK4. For the same sequence, the binding signal in the assay with ETV2 is 1.04 fold enrichment (6-mer frequency, TF over GST control); with ELF3 it was 1.1 fold enrichment (6-mer frequency, TF over GST control); in the assay with CRX, 1.37 fold enrichment (6-mer frequency, TF over GST control); with ETV1, 1.14 fold enrichment (6-mer frequency, TF over GST control); with ERF it was 1.01 fold enrichment (6-mer frequency, TF over GST control); with ETV3L it was 1.06 fold enrichment (6-mer frequency, TF over GST control). Further, the binding signal is 1.16 fold enrichment (6-mer frequency, TF over GST control) with ETS2; 1.05 fold enrichment (6-mer frequency, TF over GST control) with SPDEF; 1.04 fold enrichment (6-mer frequency, TF over GST control) with ETV7; 1.03 fold enrichment (6-mer frequency, TF over GST control) with ELF5; 1.01 fold enrichment (6-mer frequency, TF over GST control) with ETV3; 1.04 fold enrichment (6-mer frequency, TF over GST control) in the assay with ETV6.
